# According to PubChem BioAssay AID590 (National Center for Advancing Translational Sciences (NCATS), 2007):
# Screen size: about 59,000 compounds; about 6,500 (11%) were called active. Not shown: some 15% with an inconclusive outcome. Cut-off read from the data, not from the text of the source: active = max dye-equivalent concentration above about 10 nM; inconclusive = mostly about 1.1 nM to 9.6 nM; inactive = weaker than that. The list comes from a sample in which actives are over-represented; it also holds similar structures and randomly drawn compounds.
# Assay: qHTS Assay for Spectroscopic Profiling in A350 Spectral Region
# Conditions: Compound autofluorescence, 340/450 nm, Alexa 350 dye-equivalents; active compounds read high
# From the text: NIH Molecular Libraries Screening Centers Network [MLSCN]
# NIH Chemical Genomics Center [NCGC]
# Occasionally, the artifactual effect may originate from the compounds own spectral or other biophysical properties which generally tend to track its assay concentration. Pre-screening/profiling the library with respect to the compounds spectral properties should help one exclude false positives early on. While the most informative fluorescent profiling data set is obtained by performing a full excitation and emission scan of each well by using a monochromator-based plate reader, such an approach is practical only on a very limited scale as scanning each well requires long time. An alternative approach, applied here, is to perform plate reader scans using selected excitation and emission wavelength pairs to generate a multidimensional relational database that correlates compound concentration and the respective relative fluorescence intensity at a given wavelength set. A standard curve of Alexa 350 (A 350) present on each plate as six-point concentration series, was used to compute a normalized fluorescence response, termed dye-equivalent concentration, for each compound at each concentration.
# NCGC Assay Protocol Summary:
# 100 mM Tris buffer, pH 8.0
# The wells in columns 1 through 4 of a Kalypsys polypropylene 1536-well compound plate were filled with standard solutions of fluorophore corresponding to the spectral region of interest. Solutions of A 350 were placed in the following wells: I1, J1: 3 mM, I2, J2: 300 uM, I3, J3: 30 uM, I4, J4: zero (DMSO), K1, L1: 3 uM, K2, L2: […], K3, L3: 300 nM, K4, L4: zero (DMSO).
# Six uL of buffer were dispensed to 1536-well Greiner black plates. Compounds and dye standards (23 nL) were transferred via Kalypsys PinTool. The plates were incubated for 15 min at room temperature, and then read on ViewLux (Perkin-Elmer) High-throughput CCD imager using 340 nm and 450 nm excitation and emission filter set.
# Keywords: NIH Roadmap, MLSCN, MLI, MLSMR, qHTS, NCGC, A350, A-350, Fluorescent Profiling.
row,SMILES,max dye-equivalent concentration
1,O=C(NCc1cccs1)C1CCN(S(=O)(=O)c2ccc3c(c2)OCCO3)CC1,inactive
2,C=CCC(NCCCO)c1cccc(OC)c1OC (centres undefined),inactive
3,CCCCC(=O)Nc1ccc(C(=O)NCCCn2ccnc2)cc1,inactive
4,O=C(OCc1cc2ccccc2[nH]c1=O)c1cccnc1,inactive
5,CCOc1ccc(C(C)C)cc1S(=O)(=O)n1nc(C)cc1C,inactive
6,O=C(Cn1ccc(=O)[nH]c1=O)Nc1ccc(C(=O)O)c(O)c1,inactive
7,c1cncc(CNc2ccnc(-c3ccc4c(c3)OCO4)n2)c1,15 nM (active)
8,Cc1ccccc1NC(=O)c1ccccc1,inactive
9,Cc1nnc2sc(-c3ccco3)nn12,inactive
10,O=C(Cn1nnc(-c2ccccc2)n1)NCc1ccc2c(c1)OCO2,inactive
11,CCOC(=O)N1CCN(C(=O)c2cn(C)c3ccc(S(=O)(=O)N4CCCC4)cc3c2=O)CC1,inactive
12,CCCC[C@H]1C(=O)N(c2ccccc2)N(c2ccc(O)cc2)C1=O,inactive
13,CC(C)CCNC(=O)C1CCCN(S(=O)(=O)c2ccc(F)cc2)C1 (centres undefined),inactive
14,Cc1ccc(S(=O)(=O)c2nc(NCCCn3ccnc3)sc2Cl)cc1,inactive
15,CCOc1ccccc1C(=O)NCc1ccco1,inactive
16,C(=C\c1ccccc1)/CSc1nnc(-c2cccnc2)n1Cc1ccco1,inactive
17,Cc1ccc(S(=O)(=O)NCC(=O)OCC(=O)N2CCc3ccccc32)cc1,inactive
18,O=C(Nc1nc2ccc(S(=O)(=O)N3CCCC3)cc2s1)C1CCCO1 (centres undefined),inactive
19,COC(=O)C1=C(N)Oc2cc(C)oc(=O)c2C1c1cccnc1 (centres undefined),inactive
20,COC(=O)[C@@H](NC(=O)NCc1cccc(OC)c1)C(C)C,inactive
21,CCN(C(=O)CSc1ncn[nH]1)c1cccc2ccccc12,inactive
22,O=C(O)C1CCN(c2ncnc3ccc(-c4ccccc4C(F)(F)F)cc23)CC1,inactive
23,COc1ccc(-n2c(=O)c(-c3cn(C)c4ccccc34)nc3cnc(OC)nc32)cc1,inactive

row,SMILES,max dye-equivalent concentration
1,CCn1c(SCC(=O)Nc2nccs2)nnc1-c1ccncc1,inactive
2,COc1c(F)c(F)c(-c2csc(N)n2)c(F)c1F,15 nM (active)
3,Cc1nc2cnc(Nc3ccccc3)nc2n(C[C@H]2CCCO2)c1=O,inactive
4,Cc1cccc(CNc2ccnc(-c3cccnc3)n2)c1,inactive
5,CCn1c(Cc2ccccc2)nnc1SCC(=O)Nc1ccccc1,inactive
6,Cc1cccn2c(=O)c3cc(C(=O)N4COCC4(C)C)n(C)c3nc12,900 nM (active)
7,COc1ccccc1N1CCN(Cc2nnnn2CCc2ccccc2)CC1,inactive
8,CCOC(=O)c1c(C)c(C(=O)NCCc2ccc(S(N)(=O)=O)cc2)c(C)n1CC,inactive
9,Cc1ccc(C(=O)Nc2nnc(-c3cccs3)s2)cc1C,72 nM (active)
10,COc1cccc(-c2cc3nc4c(c(N5CCC6(CC5)OCCO6)n3n2)CCCC4)c1,130 nM (active)
11,CC(CN1CCCCC1)OC(=O)c1ccccc1Cl (centres undefined),inactive
12,O=C(CSc1nc(-c2ccco2)cc(C(F)(F)F)n1)N1CCc2ccccc2C1,inactive
13,CCN(CC)C(=O)c1sc(NC(=O)c2ccco2)c(C#N)c1C,inactive
14,Cc1ccc(-c2noc(CSc3nnc(-c4ccccc4)n3C)n2)cc1,inactive
15,Cn1c(=O)c2c(nc(CN3CCOCC3)n2Cc2ccccc2)n(C)c1=O,inactive
16,O=C1c2cccnc2C(Nc2ccc(S(=O)(=O)N3CCCCCC3)cc2)N1Cc1ccccc1 (centres undefined),inactive
17,CCOC(=O)CCc1c(C)c(C#N)c2[nH]c3ccccc3n2c1=O,5400 nM (active)
18,CC(C)C1Cc2c(sc3c2c(=O)n(-c2ccccc2)c2nncn32)CO1 (centres undefined),inactive
19,CC(NC(=O)CSc1nc2c(cc1C#N)CN(C)CC2)c1ccccc1 (centres undefined),26 nM (active)
20,O=C(O)c1ccc(NC(=O)C2CCCCC2)cc1,inactive
21,CCOC(=O)c1sc(/N=C/Nc2nc(C)c(C(=O)OCC)s2)nc1C,10 nM (active)
22,O=C1CCC(=O)N1CCOP1(=O)COc2ccccc2OC1,inactive
23,COc1ccccc1CNc1ncncc1-c1cccnc1,inactive

row,SMILES,max dye-equivalent concentration
1,Cc1ccc2cc3cc(C(=O)N4CCCCCC4)oc3nc2c1,11 nM (active)
2,COCCn1nnnc1C(c1cc2ccc(OC)cc2[nH]c1=O)N1CCc2ccccc2C1 (centres undefined),18 nM (active)
3,CC(C(=O)O)N1C(=O)c2cccc3cccc1c23 (centres undefined),14 nM (active)
4,Cc1cc(C)n(-c2ccc(Cl)c(C(=O)O)n2)n1,inactive
5,Cc1ccc2c(C(=O)CN3CCCC3)c(C)[nH]c2c1,inactive
6,Nc1nnnn1/N=C/c1cccs1,inactive
7,CCCc1[nH]nc2c1C(c1c(C)nn(-c3ccccc3)c1Cl)C(C#N)=C(N)O2 (centres undefined),inactive
8,CN(C)C(=O)c1ccc(-c2cncnc2NC2CCNCC2)cc1,inactive
9,COc1cc(C2C3C(=O)N(c4ccccc4)C(=O)C3ON2c2ccccc2)ccc1O (centres undefined),inactive
10,COc1ccc(N(C(=O)c2cccnc2)S(=O)(=O)c2ccc3c(c2)n(C)c(=O)n3C)cc1,inactive
11,NC(=NC(=O)c1ccccc1)C1=C(O)CCC1=O,inactive
12,COc1ccc(-c2ccnc(SCC(=O)N3CCOCC3)n2)cc1,100 nM (active)
13,CCOC(=O)CC1C(=O)NCCN1C(=O)COc1ccc(Br)cc1C (centres undefined),inactive
14,Cc1ccccc1NC(=O)Cc1nnc(SCC(=O)N2CCN(c3ccccc3)CC2)n1C,inactive
15,CCCn1c(O)c(CN2CCCC(C)C2)c(C)c(C#N)c1=O (centres undefined),19 nM (active)
16,O=C(c1cc(-c2cccs2)on1)N1CCCCC1,inactive
17,Fc1ccc(-c2ccc(-c3nn4c(-c5ccco5)nnc4s3)o2)cc1,68 nM (active)
18,CCOc1ccc2[nH]c(=O)c(CN(Cc3nnnn3CCc3ccccc3)CC3CCCO3)cc2c1 (centres undefined),76 nM (active)
19,CN(Cc1ccco1)c1cc(-c2ccccc2C(F)(F)F)ncn1,inactive
20,CCOC(=O)c1c(C)n(C)c2ccc(OC)c(NC(=O)CN3CCC4(CC3)OCCO4)c12,inactive
21,Cc1cc(Cl)ccc1N1C(=O)CC(SCCC(=O)O)C1=O (centres undefined),inactive
22,CCOC(=O)CC1=CC(=O)Nc2ccccc2N1,inactive
23,Cc1cccc(CNc2cc(-c3ccccc3Cl)ncn2)c1,inactive
